The structures appear in SMILES notation. Activity calls are given as the source filed them.

Experiment [1] relates to Human papillomavirus type 1a protein E7 (residues 44-93). In words: small molecules binding HPV E7 44-93 – biochemical, small-molecule microarray, residues 44-93, 635 nm fluorescence, primary screen (AID 1108).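 Also: E7 fragment applied at 1 µg/mL in TBST for 1 h at 4 C; score combines spot fluorescence with its signal to noise ratio.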 As to conditions: fluorescence 635 nm, higher = more signal.
Experiment [2] in a line: hepatitis C replication reporter changes, two-sided – Huh7 cells, luciferase reporter, HCV replication inhibitor project, primary screen (AID 1109).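 Also: huh7 hepatoma cells harbouring a luciferase neomycin HCV replicon reporter; luciferase luminescence as measure of HCV replicon replication; test concentration not given here.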 Particulars: Huh7 HCV replicon luciferase reporter, 48 h; higher = more signal.
In experiment [3] the target is Left-right determination factor 2 (Homo sapiens) (UniProt O00292). The experiment can be described thus: small molecules binding LEFTY2 protein – biochemical, small-molecule microarray, 635 nm fluorescence scan, primary screen (AID 1110). As to conditions: higher = more signal.
Sequence of Left-right determination factor 2 (Homo sapiens) (O00292 whole entry, looked up): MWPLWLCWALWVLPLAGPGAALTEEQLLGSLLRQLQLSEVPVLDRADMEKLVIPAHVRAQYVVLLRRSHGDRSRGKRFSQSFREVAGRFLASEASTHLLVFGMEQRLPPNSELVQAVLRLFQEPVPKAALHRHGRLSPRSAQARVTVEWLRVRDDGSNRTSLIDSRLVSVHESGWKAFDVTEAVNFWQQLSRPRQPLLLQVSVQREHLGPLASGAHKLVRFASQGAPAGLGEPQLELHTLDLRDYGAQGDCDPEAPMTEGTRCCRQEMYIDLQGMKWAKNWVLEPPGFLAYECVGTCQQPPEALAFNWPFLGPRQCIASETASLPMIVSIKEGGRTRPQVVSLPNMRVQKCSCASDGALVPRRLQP
Experiment [4] has as its target Calmodulin-1 (Homo sapiens) (UniProt P0DP23). The experiment can be described thus: small molecules binding calmodulin-1 with EGTA – biochemical, small-molecule microarray, Cy5-labelled CALM1, profiling panel (AID 1111).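 Also: labelled calmodulin applied in Tris saline Tween buffer holding calcium plus EGTA and DTT.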 Particulars: Cy5-CALM1 binding fluorescence, higher = more signal.
Experiment [5] shares this target. The experiment can be described thus: small molecules binding Ca-loaded calmodulin-1 – biochemical, small-molecule microarray, Cy5-labelled CALM1, plus calcium, artefact control for SMM control-protein annotation, profiling panel (AID 1112).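 Also: score merges spot fluorescence with signal to noise from triplicate slides.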 Particulars: Cy5-CALM1 binding fluorescence, higher = more signal.
A short description of experiment [6]: probe aWnt5a binding to arrayed compounds – biochemical, biotinylated probe, 635/667 nm fluorescence, primary screen (AID 1113).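 Also: score merges 667 nm fluorescence intensity with signal-to-noise per printed feature.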 Particulars: small-molecule microarray, higher = more signal.
Experiment [7] is described as follows: probe aShh binding to arrayed compounds – biochemical, biotinylated probe, 635/667 nm fluorescence, primary screen (AID 1114).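 Also: probe is biotin-labelled aShh protein from a stem cell growth factor screen; measures binding of labelled protein to compounds printed on the slide; score merges feature fluorescence at 667 nm with signal-to-noise.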 As to conditions: small-molecule microarray, higher = more signal.
Experiment [8] in a line: probe aNog binding to arrayed compounds – biochemical, biotinylated probe, 635/667 nm fluorescence, primary screen (AID 1115).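 Also: probe is biotinylated aNog protein used at 0.15 µg/mL for 1 h at 4 C; z-score combines 667 nm fluorescence of each spot with its signal to noise.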 As to conditions: small-molecule microarray, higher = more signal.
Experiment [9] addresses Torsin-1A-interacting protein 1 (Homo sapiens) (UniProt Q5JTV8). The experiment can be described thus: compound microarray binding of lysate hLAP1 – cell lysate, small-molecule microarray, COS7 lysate, 635/667 nm fluorescence, primary screen (AID 1116). Particulars: 635 nm fluorescence, higher = more signal.
The target in experiment [10] is Alpha-bungarotoxin (Bungarus multicinctus) (UniProt P60615). The experiment can be described thus: compounds binding labelled alpha-BTX control protein – biochemical, small-molecule microarray, Alexa647 label, 635/667 nm fluorescence, artefact control for SMM control protein annotation, profiling panel (AID 1117). As to conditions: alpha-BTX-A647 binding fluorescence, higher = more signal.
Sequence of Alpha-bungarotoxin (Bungarus multicinctus) (P60615 whole entry, looked up): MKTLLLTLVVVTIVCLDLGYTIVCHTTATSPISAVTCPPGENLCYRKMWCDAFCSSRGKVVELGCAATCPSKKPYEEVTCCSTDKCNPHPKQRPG

For experiment [11], the target named is Albumin (Bos taurus) (UniProt P02769). The experiment can be described thus: compounds binding labelled BSA control protein – biochemical, small-molecule microarray, Alexa647 label, 635/667 nm fluorescence, artefact control for SMM control protein annotation, profiling panel (AID 1118).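 Also: score merges 667 nm emission intensity and signal-to-noise per printed compound spot.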 Particulars: BSA-A647 binding, fluorescence 635 nm, higher = more signal.
Sequence of Albumin (Bos taurus) (P02769 whole entry, looked up): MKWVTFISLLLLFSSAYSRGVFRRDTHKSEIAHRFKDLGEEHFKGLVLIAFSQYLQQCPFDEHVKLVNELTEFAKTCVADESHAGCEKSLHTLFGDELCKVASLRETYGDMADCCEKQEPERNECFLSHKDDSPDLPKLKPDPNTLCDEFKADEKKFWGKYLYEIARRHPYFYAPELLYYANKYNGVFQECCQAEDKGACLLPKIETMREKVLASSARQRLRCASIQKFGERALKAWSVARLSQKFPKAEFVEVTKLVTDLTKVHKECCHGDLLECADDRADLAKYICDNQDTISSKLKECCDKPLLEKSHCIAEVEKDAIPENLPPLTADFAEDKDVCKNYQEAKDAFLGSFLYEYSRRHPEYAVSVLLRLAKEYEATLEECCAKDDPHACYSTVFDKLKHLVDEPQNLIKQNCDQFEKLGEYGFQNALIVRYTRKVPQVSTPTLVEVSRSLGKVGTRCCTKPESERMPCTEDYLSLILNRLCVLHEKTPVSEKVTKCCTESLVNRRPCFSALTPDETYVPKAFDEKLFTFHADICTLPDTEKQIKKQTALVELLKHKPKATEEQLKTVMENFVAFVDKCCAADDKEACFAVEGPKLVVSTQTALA

Experiment [12] in a line: probe aXIP binding to arrayed compounds – biochemical, NeuroSMM set, 635/667 nm fluorescence, primary screen (AID 1119).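 Also: probe is the protein aXip251-270 applied at 1 µg/mL to compound-printed slides; binding of probe to printed compounds measured as 667 nm fluorescence plus signal to noise.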 Particulars: small-molecule microarray, higher = more signal, called active from +8 up or from −8 down.
A short description of experiment [13]: probe aNOTCH3 binding on compound microarray – biochemical, small-molecule microarray, 635/667 nm fluorescence, primary screen (AID 1120).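 Also: probe is a biotin-tagged antibody raised against NOTCH3 rather than NOTCH3 protein; score merges spot fluorescence near 667 nm with spot signal to noise.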 Particulars: higher = more signal.
The nature of experiment [14]: probe aNOTCH2 binding on compound microarray – biochemical, small-molecule microarray, 635/667 nm fluorescence, primary screen (AID 1121).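 Also: score merges feature fluorescence read at 667 nm with its signal to noise.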 As to conditions: higher = more signal.
The target in experiment [15] is Carbonic anhydrase 2 (Homo sapiens) (UniProt P00918). The experiment can be described thus: compounds binding carbonic anhydrase 2 – biochemical, small-molecule microarray, Alexa647-labelled CAII, profiling panel (AID 1122). Particulars: CAII-A647 binding fluorescence, higher = more signal.
Experiment [16] in a line: COS7 lysate on small-molecule microarray, probe aHis, 635 nm (AID 1123).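 Also: z-score combines 667nm fluorescence intensity with signal-to-noise per printed compound spot.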 Particulars: COS7 cell lysate, fluorescence, higher = more signal.
A short description of experiment [17]: probe aLAP1 signal on lysate-treated microarray – cell lysate, small-molecule microarray, COS7 lysate, primary screen (AID 1124).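 Also: lysate comes from COS7 cells expressing LAP1 and is applied at 0.3 µg/mL; score merges spot fluorescence near 667 nm with signal-to-noise over triplicate slides.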 Particulars: probe aLAP1, fluorescence, higher = more signal.
Experiment [18] deals with Sam68 (KHDRBS1). The experiment can be described thus: compounds binding KHDRBS1 protein – biochemical, small-molecule microarray, 635 nm fluorescence, primary screen (AID 1125).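 Also: score merges 667 nm channel intensity with signal to noise over triplicate slides.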 As to conditions: higher = more signal.
Experiment [19] relates to Chordin-like protein 2 (CHRDL2). In words: compounds binding chordin-like 2 – biochemical, small-molecule microarray, 635 nm fluorescence, primary screen (AID 1126).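 Also: printed compound slides probed with Chrdl2 protein at 4 µg/mL for 1 h at 4 C; score merges 667 nm emission intensity with signal to noise over three replicate slides.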 As to conditions: fluorescence 635 nm, higher = more signal.
For experiment [20], the target named is Concanavalin-A (Canavalia ensiformis) (UniProt P02866). The experiment can be described thus: compounds binding concanavalin A lectin – biochemical, small-molecule microarray, Alexa647 label, 635 nm, artefact control for SMM control protein annotation, primary screen (AID 1127).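 Also: z combines 667 nm emission intensity with signal-to-noise across three replicate slides.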 Particulars: ConA-A647 binding fluorescence, higher = more signal.
Sequence of Concanavalin-A (Canavalia ensiformis) (P02866 whole entry, looked up): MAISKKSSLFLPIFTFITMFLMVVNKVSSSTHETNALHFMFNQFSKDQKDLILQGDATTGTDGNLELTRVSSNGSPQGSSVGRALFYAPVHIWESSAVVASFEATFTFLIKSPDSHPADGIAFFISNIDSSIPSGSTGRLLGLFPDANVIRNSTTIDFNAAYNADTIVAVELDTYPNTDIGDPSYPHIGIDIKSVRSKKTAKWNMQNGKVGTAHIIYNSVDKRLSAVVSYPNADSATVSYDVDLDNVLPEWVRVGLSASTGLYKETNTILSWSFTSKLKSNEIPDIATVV

Sequence of Torsin-1A-interacting protein 1 (Homo sapiens) (Q5JTV8 whole entry, looked up): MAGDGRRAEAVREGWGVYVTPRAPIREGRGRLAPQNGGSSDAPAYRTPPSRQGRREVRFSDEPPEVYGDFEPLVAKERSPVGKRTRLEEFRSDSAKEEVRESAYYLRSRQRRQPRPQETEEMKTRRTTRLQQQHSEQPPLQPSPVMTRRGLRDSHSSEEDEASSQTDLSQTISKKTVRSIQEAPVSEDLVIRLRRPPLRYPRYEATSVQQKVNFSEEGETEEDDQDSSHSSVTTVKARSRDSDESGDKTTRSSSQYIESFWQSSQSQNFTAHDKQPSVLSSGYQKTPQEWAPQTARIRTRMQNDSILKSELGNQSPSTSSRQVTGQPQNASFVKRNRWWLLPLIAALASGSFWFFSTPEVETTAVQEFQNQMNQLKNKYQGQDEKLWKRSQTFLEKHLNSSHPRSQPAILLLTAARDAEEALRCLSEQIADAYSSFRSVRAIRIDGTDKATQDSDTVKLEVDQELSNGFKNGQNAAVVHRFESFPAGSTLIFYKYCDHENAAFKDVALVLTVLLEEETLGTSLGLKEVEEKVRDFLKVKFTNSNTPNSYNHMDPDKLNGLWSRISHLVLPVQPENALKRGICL

As to `CO[C@@H]1[C@H](O)CO[C@H]1C=Cc1ccccc1`, the composite z-score is 0.258 in experiment [1]; 0.509 in [3]; -0.0028 in [4]; -0.144 in [5]; 0.0078 in [6]; -0.16 in [7]. Also, the composite z-score is -0.0563 in experiment [8]; 0.0195 in [9]; 0.241 in [10]; 0.24 in experiment [11]; -0.127 in experiment [13]; -0.0956 in experiment [14]. For the same compound, the composite z-score in experiment [15] worked out at 0.405; in [16], 0.402; in experiment [17], 0.388; in experiment [18], 0.243; in experiment [19], 0.144; in [20], 0.17. In [2], this compound came in with a z-score of -0.696. For the same compound, the composite Z-score in experiment [12] is -0.173 (inactive).
With `C[C@H]1CC[C@@H](C(=O)O)N[C@@H]1c1ccc(C#Cc2ccccc2)cc1`, the composite z-score in experiment [1] was 0.942; in [3], 0.753; in experiment [4], 0.119; in experiment [5] it was -0.332; in experiment [6], -0.0203; in [7], -0.154. Also, the composite z-score in [8] is -0.256; in experiment [9], 0.666; in experiment [10], 0.966; in experiment [11], 0.213; in experiment [13], 0.0876; in experiment [14], -0.0907. Besides, the composite z-score is 0.863 in experiment [15]; 0.803 in experiment [16]; 0.707 in experiment [17]; 1.22 in experiment [18]; 1.34 in [19]; 1.1 in experiment [20]. For the same compound, in [2], the z-score is -4.69. Further, the composite Z-score in experiment [12] is 0.142 (inactive).
For the compound `O=C1[C@H]2[C@H]3[C@H](O)[C@H](O)CC(=NO[C@@H]4O[C@H](CO)[C@@H](O)[C@H](O)[C@H]4O)[C@H]3CC[C@H]2C(=O)N1C[C@@H]1CCCO1`, the composite z-score in [1] was -0.429; in experiment [3], 0.399; in experiment [4], -0.551; in [5], -1.1; in [6], -0.118; in experiment [7] it was -0.117. For the same compound, the composite z-score was -0.379 in [8]; -0.367 in [9]; -0.0473 in experiment [10]; -0.011 in [11]; -0.136 in [13]; -0.0101 in experiment [14]. Further, the composite z-score in experiment [15] is -0.408; in experiment [16] it was -0.686; in experiment [17] it was 0.041; in [18], 0.155; in experiment [19] it was 0.109; in experiment [20], -0.391. Besides, in experiment [2], the z-score was -0.232. Moreover, the composite Z-score in experiment [12] is 0.274 (inactive).
`CCc1cc2c(nc1CC)CCN(CCC(C)=NOCC[C@@H]1C=C[C@H](OC(C)=O)[C@@H](COC(C)=O)O1)C2`: the composite z-score in experiment [1] was 1.11; in [3], 0.879; in [4] it was -0.307; in [5], -1.2; in [6], 0.0209; in experiment [7], -0.167. For the same compound, the composite z-score is -0.4 in experiment [8]; 1.01 in [9]; 0.147 in experiment [10]; 0.466 in [11]; 0.493 in [13]; -0.0798 in experiment [14]. Further, the composite z-score was 0.0943 in experiment [15]; -0.119 in experiment [16]; 0.277 in experiment [17]; 1.23 in experiment [18]; 0.412 in [19]; 0.446 in experiment [20]. This compound also registered a z-score in [2] of -0.879. In [12], the composite Z-score was 0.497 (inactive).
`CC(C)C(=O)N[C@H]1CCCN1C(=O)C=Cc1ccccc1`: the composite z-score in [1] is 0.531; in experiment [3], 0.681; in experiment [4], -0.266; in experiment [5], -0.306; in experiment [6], 0.0495; in [7], 0.3. Moreover, the composite z-score in experiment [8] is 0.254; in experiment [9] it was 0.289; in experiment [10], 0.0359; in [11], 0.564; in experiment [13] it was 0.276; in experiment [14], 0.0062. Moreover, the composite z-score in experiment [15] came out at 0.267; in experiment [16] it was 0.253; in [17], 0.0905; in experiment [18] it was 0.752; in experiment [19], 0.242; in experiment [20], 0.163. This compound also yielded a z-score in experiment [2] of -0.206. Moreover, the composite Z-score in experiment [12] is -0.087 (inactive).
